Measured values published in PubChem BioAssay AID1159580 (chemical genetic matrix, 2015).
Several values for one entry are separate records, joined by “and”; a condition that tells them apart may be missing. Equal entries are not always repeated. Hit rate of the full screen: of about 5,500 compounds, about 2,000 (36%) were called active. Not shown: some 18% with an inconclusive outcome. No stated cut-off is given here; in the data, active means normalized growth mostly below about 0.91 (no sharp cut-off); inconclusive means no clear call, values can overlap the other calls; inactive means mostly above about 0.92. The list shows a part of the results.

Experiment: chemical genetic growth profiling, strain panel (AID 1159580);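 further: tested at 20 µM; growth read once vehicle control cultures reached saturation at 30 °C; 1 = growth at the plate median or of vehicle wells; lower values mean less growth of the strain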
Details: S. cerevisiae deletion strains, growth OD

Measured: normalized growth

CC(=O)/C=C\[C@@H]1[C@@]2(C)CCCC(C)(C)C2CC[C@@]1(C)O (some centres not stated)
inactive: locus YAL013W, strain DEP1, active compounds read low 0.964 | locus YAL021C, strain ccr4, active compounds read low 0.989 | locus YAL026C, strain drs2, active compounds read low 0.971 | locus YAL030W, strain snc1, active compounds read low 0.974 | locus YBL061C, strain skt5, active compounds read low 0.983 | locus YBR009C, strain hhf1, active compounds read low 0.971 | locus YBR021W, strain FUR4, active compounds read low 0.99 | locus YBR023C, strain chs3, active compounds read low 0.977 | locus YBR171W, strain sec66, active compounds read low 0.96 | locus YBR229C, strain ROT2, active compounds read low 0.946 | locus YBR231C, strain swc5, active compounds read low 0.988 | locus YBR279W, strain paf1, active compounds read low 0.966 | locus YCL011C, strain gbp2, active compounds read low 0.966 | locus YCL016C, strain dcc1, active compounds read low 0.988 | locus YCL029C, strain bik1, active compounds read low 0.985 | locus YCL061C, strain MRC1, active compounds read low 0.988 | locus YCL069W, strain vba3, active compounds read low 0.949 | locus YCR088W, strain abp1, active compounds read low 0.986 | locus YDL005C, strain med2, active compounds read low 0.971 | locus YDL035C, strain GPR1, active compounds read low 0.963 | locus YDL040C, strain nat1, active compounds read low 0.983 | locus YDL074C, strain BRE1, active compounds read low 0.901 | locus YDL101C, strain DUN1, active compounds read low 0.952 | locus YDL134C, strain PPH21, active compounds read low 0.964 | locus YDL185W, strain tfp1, active compounds read low 0.966 | locus YDL192W, strain arf1, active compounds read low 0.98 | locus YDR001C, strain nth1, active compounds read low 0.967 | locus YDR069C, strain doa4, active compounds read low 0.973 | locus YDR101C, strain arx1, active compounds read low 0.995 | locus YDR137W, strain rgp1, active compounds read low 0.902 | locus YDR150W, strain NUM1, active compounds read low 0.967 | locus YDR159W, strain sac3, active compounds read low 0.922 | locus YDR162C, strain NBP2, active compounds read low 0.843 | locus YDR195W, strain ref2 0.955 | locus YDR297W, strain sur2, active compounds read low 0.982 | locus YDR318W, strain mcm21, active compounds read low 1 | locus YDR334W, strain swr1, active compounds read low 0.946 | locus YDR335W, strain msn5, active compounds read low 0.981 | locus YDR388W, active compounds read low 0.987 | locus YDR392W, strain spt3, active compounds read low 0.842 | locus YDR502C, strain sam2, active compounds read low 0.951 | locus YEL003W, strain gim4, active compounds read low 0.976 | locus YEL037C, strain rad23, active compounds read low 0.969 | locus YEL061C, strain CIN8 (second series), active compounds read low 0.961 | locus YEL061C, strain CIN8, active compounds read low 0.968 | locus YER015W, strain faa2, active compounds read low 0.966 | locus YER016W, strain bim1, active compounds read low 0.982 | locus YER110C, active compounds read low 0.985 | locus YER111C, strain swi4, active compounds read low 0.978 | locus YER155C, strain BEM2 (second series), active compounds read low 0.982 | locus YER155C, strain BEM2, active compounds read low 0.972 | locus YER167W, strain BCK2, active compounds read low 0.989 | locus YFR010W, strain ubp6, active compounds read low 0.967 | locus YGL078C, strain dbp3, active compounds read low 0.968 | locus YGL086W, strain mad1, active compounds read low 0.996 | locus YGL167C, strain pmr1, active compounds read low 0.971 | locus YGL173C, strain kem1, active compounds read low 0.975 | locus YGL227W, strain vid30, active compounds read low 0.982 | locus YGL240W, strain doc1, active compounds read low 0.976 | locus YGL248W, strain PDE1, active compounds read low 0.969 | locus YGL253W, strain hxk2, active compounds read low 0.975 | locus YGR078C, strain PAC10, active compounds read low 0.963 | locus YGR135W, strain pre9, active compounds read low 0.922 | locus YGR229C, strain SMI1, active compounds read low 0.933 | locus YGR252W, strain gcn5, active compounds read low 1.05 | locus YHR013C, strain ard1, active compounds read low 0.964 | locus YHR027C, strain rpn1, active compounds read low 0.967 | locus YHR030C, strain SLT2, active compounds read low 0.993 and 0.958 | locus YHR079C, strain IRE1 (second series), active compounds read low 0.987 | locus YHR079C, strain IRE1, active compounds read low 0.989 | locus YHR094C, strain hxt1, active compounds read low 0.99 | locus YHR129C, strain ARP1, active compounds read low 0.975 | locus YHR142W, strain chs7, active compounds read low 0.979 | locus YHR200W, strain rpn10, active compounds read low 0.988 | locus YIL066C, strain RNR3, active compounds read low 0.953 | locus YIL073C, strain SPO22, active compounds read low 1.02 | locus YIL125W, strain kgd1, active compounds read low 0.991 | locus YIR030C, strain dcg1, active compounds read low 0.978 | locus YJL092W, strain hpr5, active compounds read low 0.98 | locus YJL095W, strain BCK1 (second series), active compounds read low 0.963 | locus YJL095W, strain BCK1, active compounds read low 0.916 and 0.981 | locus YJL115W, strain asf1, active compounds read low 0.96 | locus YJL129C, strain trk1, active compounds read low 0.957 | locus YJL134W, strain LCB3, active compounds read low 0.969 | locus YJL154C, strain vps35, active compounds read low 0.973 | locus YJL164C, strain tpk1, active compounds read low 0.997 | locus YJL166W, strain qcr8, active compounds read low 0.982 | locus YJL168C, strain set2, active compounds read low 0.976 | locus YJL187C, strain SWE1 (second series), active compounds read low 0.945 | locus YJL187C, strain SWE1, active compounds read low 0.969 | locus YJR043C, strain POL32, active compounds read low 1.03 | locus YJR066W, strain TOR1, active compounds read low 0.951
